Source: PubChem BioAssay (NCI)
This is part of a sample that, as a whole, favours compounds with a hit. Of some 83,000 tested, about 20% had one in any assay.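 The endpoint reported here, percent growth, reads 100 for growth as untreated, 0 for no net growth and -100 for all cells dead.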 Active and inactive are the calls of the source. Rule for the calls: active = growth percent below 10; inactive = the rest.

Legend:
Experiment in all cases: NCI-60 one-dose screen, 48 h (100 = growth as untreated, 0 = no growth, -100 = all killed)
Settings in all cases: 10 µM unless noted
HCT-15 colon = tested on: HCT-15 colon
HT29 colon = tested on: HT29 colon
SNB-75 CNS = tested on: SNB-75 CNS
SNB-19 CNS = tested on: SNB-19 CNS
U251 CNS = tested on: U251 CNS
PC-3 prostate = tested on: PC-3 prostate
SK-MEL-5 melanoma = tested on: SK-MEL-5 melanoma
UACC-62 melanoma = tested on: UACC-62 melanoma
LOX IMVI melanoma = tested on: LOX IMVI melanoma
SK-MEL-28 melanoma = tested on: SK-MEL-28 melanoma

Measured: growth

Cc1ccc(NC(=O)c2sc3nc(C)c(C(O)c4ccccc4)cc3c2N)cc1 (stereo not given)
inactive: SNB-75 CNS 22.5% | SNB-19 CNS 24.5% | U251 CNS 13.9% | PC-3 prostate 19.6% | SK-MEL-5 melanoma 12.7% | UACC-62 melanoma 28.8% | LOX IMVI melanoma 23.5% | SK-MEL-28 melanoma 57.6%
active: HCT-15 colon 9.64% | HT29 colon 9.15%

O=C(NCCN1CCOCC1)OCc1ccc2c(Cl)cc(Cl)c(O)c2n1
inactive: HCT-15 colon 19.5% | HT29 colon 108% | SNB-75 CNS 71.2% | SNB-19 CNS 59% | U251 CNS 44.6% | PC-3 prostate 60% | SK-MEL-5 melanoma 53.8% | UACC-62 melanoma 59.7% | LOX IMVI melanoma 51% | SK-MEL-28 melanoma 71.6%

CC1(C)N=C(N)N=C(N)N1c1ccc(S(=O)(=O)Nc2nccs2)cc1
inactive: HCT-15 colon 103% | HT29 colon 102% | SNB-75 CNS 64.9% | SNB-19 CNS 98.2% | U251 CNS 103% | PC-3 prostate 93.7% | SK-MEL-5 melanoma 106% | UACC-62 melanoma 93.6% | LOX IMVI melanoma 100% | SK-MEL-28 melanoma 106%

COc1ccc2c(c1)CC[C@@H]1[C@@H]2CC[C@]2(C)c3c(cc(C#N)c4c3sc3ccccc34)C[C@@H]12
inactive: HCT-15 colon 104% | HT29 colon 100% | SNB-75 CNS 86% | SNB-19 CNS 104% | U251 CNS 104% | PC-3 prostate 85.5% | SK-MEL-5 melanoma 95.9% | UACC-62 melanoma 99.5% | LOX IMVI melanoma 96.8% | SK-MEL-28 melanoma 110%

Brc1ccc(Nc2nc(Nc3cnc4ccccc4c3)c3[nH]cnc3n2)cc1
inactive: HCT-15 colon 83% | HT29 colon 70.7% | SNB-75 CNS 77.5% | SNB-19 CNS 93.6% | U251 CNS 89.4% | PC-3 prostate 27.6% | SK-MEL-5 melanoma 72.6% | UACC-62 melanoma 66.8% | LOX IMVI melanoma 63.7% | SK-MEL-28 melanoma 94.2%

CC(=O)Nc1sc2c(c1-c1nc3ccccc3s1)CNC2
inactive: HCT-15 colon 11.3% | HT29 colon 15.7% | SNB-75 CNS 29.5% | SNB-19 CNS 26.8% | U251 CNS 27.3% | PC-3 prostate 21.7% | SK-MEL-5 melanoma 17.4% | UACC-62 melanoma 20.1% | SK-MEL-28 melanoma 34.2%
active: LOX IMVI melanoma 3.64%

COc1cc(-c2cc(-c3ccc(Nc4nc(Nc5ccc(Cl)cc5)nc(Nc5ccc(Cl)cc5)n4)cc3)no2)cc(OC)c1OC
inactive: HCT-15 colon 81.2% | HT29 colon 78.8% | SNB-75 CNS 74.6% | SNB-19 CNS 81.6% | U251 CNS 73.4% | PC-3 prostate 60.1% | SK-MEL-5 melanoma 61.2% | UACC-62 melanoma 82.1% | LOX IMVI melanoma 73.3% | SK-MEL-28 melanoma 88%

O=C(Nc1ccc(Oc2cccc(Cl)c2)c(Cl)c1)c1cccnn1
inactive: HCT-15 colon 56.7% | HT29 colon 89.9% | SNB-75 CNS 77.7% | SNB-19 CNS 89.5% | U251 CNS 76.7% | PC-3 prostate 57.2% | SK-MEL-5 melanoma 83.8% | UACC-62 melanoma 74.7% | LOX IMVI melanoma 88.5% | SK-MEL-28 melanoma 99.4%

Cc1cc(O)c(=O)cc2c1C[C@H]1CC(C)(C)/C=C/C[C@]3(C)Oc4cc(=O)c(O)cc(C)c4C[C@H]3C[C@H](O)[C@@]1(C)O2
inactive: HCT-15 colon 17.3% | SNB-75 CNS 23.5% | PC-3 prostate 10.2%
active: HT29 colon 7.77% | SNB-19 CNS 4.62% | U251 CNS 2.67% | SK-MEL-5 melanoma -9.26% | UACC-62 melanoma -56.5% | LOX IMVI melanoma 6.33% | SK-MEL-28 melanoma 5.5%

c1cc(OCCN2CCCCC2)ccc1CNc1ccc2nc(CCC3CCCCC3)[nH]c2c1
inactive: SNB-75 CNS 68.1% | SNB-19 CNS 62% | PC-3 prostate 44.9% | UACC-62 melanoma 53.5%
active: HCT-15 colon -13.9% | HT29 colon 8.7% | U251 CNS -11.8% | SK-MEL-5 melanoma -99.4% | LOX IMVI melanoma -82% | SK-MEL-28 melanoma -86.6%

Cc1ccc(OCCOCCOCCOCCOCCOc2ccc(C)n(O)c2=S)c(=S)n1O
inactive: HCT-15 colon 29% | HT29 colon 25.7% | SNB-75 CNS 24.8% | SNB-19 CNS 16.7% | U251 CNS 12.3% | PC-3 prostate 33.3% | SK-MEL-28 melanoma 33.2%
active: SK-MEL-5 melanoma -32.3% | UACC-62 melanoma -13.9% | LOX IMVI melanoma 3.58%

Cc1[nH]c(C(=O)Nc2ccccc2OC2CCN(CCN3CCOCC3)CC2)c(Cl)c1Cl
inactive: HCT-15 colon 83.6% | HT29 colon 73.7% | SNB-75 CNS 76.1% | SNB-19 CNS 107% | U251 CNS 93.3% | PC-3 prostate 78.3% | SK-MEL-5 melanoma 87.9% | UACC-62 melanoma 108% | LOX IMVI melanoma 86.3% | SK-MEL-28 melanoma 104%

Cc1ccc(-c2csc(NC(=O)CSc3nc(N)cc(N)n3)n2)cc1
active: SK-MEL-5 melanoma 2.45%
inactive: HCT-15 colon 75.2% | HT29 colon 87.8% | SNB-75 CNS 81.1% | SNB-19 CNS 64.2% | U251 CNS 78.1% | PC-3 prostate 70.5% | UACC-62 melanoma 55.1% | LOX IMVI melanoma 60.2% | SK-MEL-28 melanoma 88.7%

N#Cc1ccccc1-c1ccc(CN2C(=O)S/C(=C\c3ccc(Br)cc3)C2=O)cc1
inactive: HCT-15 colon 98.7% | HT29 colon 104% | SNB-75 CNS 82.8% | SNB-19 CNS 93.5% | U251 CNS 96.4% | PC-3 prostate 99.9% | SK-MEL-5 melanoma 98.7% | UACC-62 melanoma 88.7% | LOX IMVI melanoma 101% | SK-MEL-28 melanoma 108%

C=C(C)[C@@H]1CC[C@]2(C(=O)N3CCN(C)CC3)CC[C@]3(C)[C@H](CC[C@@H]4[C@@](C)(CCC(=O)O)[C@H](C(=C)C)CC[C@]43C)[C@@H]12
inactive: HCT-15 colon 82.5% | HT29 colon 78% | SNB-75 CNS 76% | SNB-19 CNS 93.6% | U251 CNS 79.7% | PC-3 prostate 55.4% | SK-MEL-5 melanoma 82.7% | UACC-62 melanoma 71.3% | LOX IMVI melanoma 92.5% | SK-MEL-28 melanoma 99%

Cn1cc(-c2nc3c(F)cc4[nH]ncc4c3c3c2CCCC3)c(C(F)(F)F)n1
active: PC-3 prostate 0.262%
inactive: HCT-15 colon 23.7% | HT29 colon 37.1% | SNB-75 CNS 22.5% | SNB-19 CNS 75.3% | U251 CNS 59.8% | SK-MEL-5 melanoma 40.2% | UACC-62 melanoma 29.5% | LOX IMVI melanoma 28.7% | SK-MEL-28 melanoma 51%

c1ccc(-c2ccc3c(c2)C2(CCNCC2)CN3)cc1
inactive: HCT-15 colon 99.6% | HT29 colon 96.5% | SNB-75 CNS 73.8% | SNB-19 CNS 101% | U251 CNS 102% | PC-3 prostate 86.9% | SK-MEL-5 melanoma 99.1% | UACC-62 melanoma 84.6% | LOX IMVI melanoma 89.9% | SK-MEL-28 melanoma 110%

C#CCOc1cccc(Nc2ncnc3cc(NC(=O)CCl)ccc23)c1
active: HCT-15 colon -53.5% | HT29 colon -78.9% | SNB-75 CNS -49.9% | SNB-19 CNS -88% | U251 CNS -78.9% | PC-3 prostate -83.8% | SK-MEL-5 melanoma -93.8% | UACC-62 melanoma -73.9% | LOX IMVI melanoma -67.3% | SK-MEL-28 melanoma -30.6%

COCCn1cc(-c2csc(-c3c[nH]c4ccc(F)cc34)n2)c2cccnc21
inactive: HCT-15 colon 14.7% | HT29 colon 11.8% | SNB-75 CNS 39.7% | SNB-19 CNS 58.1% | U251 CNS 32.5% | PC-3 prostate 22.5% | UACC-62 melanoma 42.5% | LOX IMVI melanoma 21.8% | SK-MEL-28 melanoma 46.6%
active: SK-MEL-5 melanoma 1.53%

Clc1ccc(Nc2ncc(Cc3cccc(Cl)c3Cl)s2)cc1
inactive: HCT-15 colon 92.3% | HT29 colon 95.7% | SNB-75 CNS 116% | SNB-19 CNS 98% | U251 CNS 85.7% | PC-3 prostate 88% | SK-MEL-5 melanoma 97.1% | UACC-62 melanoma 81.6% | LOX IMVI melanoma 97.7% | SK-MEL-28 melanoma 95.6%

CCOC(=O)C1=C(CC(O)c2ccc(OC)cc2OC)NC(=O)NC1c1ccccc1 (stereo not given)
inactive: HCT-15 colon 110% | HT29 colon 100% | SNB-75 CNS 87.3% | SNB-19 CNS 99.8% | U251 CNS 106% | PC-3 prostate 95.3% | SK-MEL-5 melanoma 95.5% | UACC-62 melanoma 89.8% | LOX IMVI melanoma 94.5% | SK-MEL-28 melanoma 115%

CSc1nc2ccc(C)cc2cc1/C=C1/C=C(c2ccccc2)NC1=O
inactive: HCT-15 colon 57.4% | HT29 colon 57.6% | SNB-75 CNS 26.4% | SNB-19 CNS 67.3% | U251 CNS 16.3% | PC-3 prostate 68.4% | SK-MEL-5 melanoma 80.4% | UACC-62 melanoma 71.9% | LOX IMVI melanoma 45.3% | SK-MEL-28 melanoma 79.1%

COc1ccc(/C=C2\CN(C(=O)C(Cl)Cl)C/C(=C\c3ccc(OC)c(OC)c3)C2=O)cc1OC
inactive: HT29 colon 10.8% | SNB-75 CNS 10.9%
active: HCT-15 colon -38.9% | SNB-19 CNS 6.34% | U251 CNS -17.4% | PC-3 prostate -7.16% | SK-MEL-5 melanoma -58.8% | UACC-62 melanoma -59.6% | LOX IMVI melanoma -67.8% | SK-MEL-28 melanoma -8.59%

COc1ccc2cc(-c3nc4ccc(C)cn4c3NCc3ccco3)c(=O)[nH]c2c1
inactive: HCT-15 colon 75.8% | HT29 colon 79.9% | SNB-75 CNS 56% | SNB-19 CNS 34.6% | U251 CNS 75.1% | PC-3 prostate 46.1% | SK-MEL-5 melanoma 56.9% | UACC-62 melanoma 46% | LOX IMVI melanoma 75.8% | SK-MEL-28 melanoma 81.8%

CCOC(=O)c1nnn(Cc2cc(=O)oc3ccc(O)cc23)c1C
inactive: HCT-15 colon 103% | HT29 colon 103% | SNB-75 CNS 93.4% | SNB-19 CNS 96% | U251 CNS 105% | PC-3 prostate 95.2% | SK-MEL-5 melanoma 104% | UACC-62 melanoma 95.9% | LOX IMVI melanoma 99.9% | SK-MEL-28 melanoma 107%

COc1ccc(CN2C(=O)OC(C)(COC(C)=O)C2=O)cc1 (stereo not given)
inactive: HCT-15 colon 102% | HT29 colon 107% | SNB-75 CNS 100% | SNB-19 CNS 102% | U251 CNS 104% | PC-3 prostate 101% | SK-MEL-5 melanoma 101% | UACC-62 melanoma 95.6% | LOX IMVI melanoma 100% | SK-MEL-28 melanoma 101%
